Measured values as given in ChEMBL document CHEMBL3433997, “St. Jude Leishmania screening dataset” (2016).

The compounds below were run against Glucose transporter (Leishmania mexicana) (UniProt O61059) (assay: ST_JUDE_LEISH: Cytotoxicity at 2uM final concentration against transgenic Leishmania Mexicana promastigotes LmGT2 that are glucose transport deficient and complemented with the L. Mexicana glucose transporter 2. Activity is measured by DNA content using SYBR green in vitro).
Format: functional

| SMILES | inhibition |
| --- | --- |
| N#Cc1ccc2c(c1)CN(CCC1CCC(NC(=O)c3cc4cnccc4[nH]3)CC1)CC2 (stereo not given) | 3.7% |
| CN(C)S(=O)(=O)c1ccc(N2CCN(CCC3(c4cccc(F)c4)CCN(C(=O)C(C)(C)C)CC3)CC2)c2nonc12 | 2.89% |
| CC(C)NCc1ccc(-c2cccc(CN3CCC(c4ccccc4)CC3)c2)c(C(=O)NCC2CCCCC2)c1 | 8.2% |
| CC(=O)Nc1ccc(OCCCCN(Cc2ccccc2C(F)(F)F)c2ccc(C#N)c(C(F)(F)F)c2)c(Cl)c1 | 4.57% |
| CC(=O)Nc1ncc(C(=O)Nc2cccc(-c3ccc(-c4nc5cccc(C)c5[nH]4)cc3)c2)s1 | 0.54% |
| N#Cc1ccc(NC(=O)c2ccc(C(=O)NCCCCN3CCC(c4ccc5c(c4OCCOC4CCCCO4)CCCC5)CC3)cc2)cc1 (stereo not given) | 0.27% |
| CN1CCCN(Cc2cccc(-c3cccc(NC(=O)c4ccc(Cl)cc4)c3)c2)CC1 | 3.68% |
| CN1CCC(COc2ccc(CN3CCC(NC(=O)c4cccc(Cl)c4)CC3)cc2)CC1 | 0.42% |
| CCOc1cc(C(=O)Nc2ccccc2N2CCN(S(C)(=O)=O)CC2)cc(OCC)c1OCC | 3.43% |
| N=C1N=C(N)NC2(CCCCC2)N1OCCCOc1cccc2ccccc12 | 37.9% |
| Cc1c[nH]c(-c2cccc(C(=O)NC3CCC(CCN4CCc5ccc(C#N)cc5CC4)CC3)c2)n1 (stereo not given) | 1.55% |
| CCOC(=O)c1nc(-c2ccccc2)[nH]c1NC(=S)NC1CCCCC1 | -6.59% |
| COCCN(C)c1ccc(C(=O)Nc2ccccc2)cc1NS(=O)(=O)Cc1ccccc1 | 3.54% |
| CC(C)(C)c1ccccc1SC1=C(O)CC2(CCNCC2)OC1=O | 1.29% |
| COc1cccc2c(N/N=C/c3cccc([N+](=O)[O-])c3)ccnc12 | 8.14% |
| Cn1cc(CCNc2ccnc(NCCc3coc4ccccc34)n2)c2ccccc21 | 2.14% |
| Oc1ccc(Nc2nc(NCC3CCCO3)c3ccccc3n2)cc1 (stereo not given) | 1.86% |
| O=C(Nc1ccc(S(=O)(=O)N2CCOCC2)cc1)c1cc(-c2cc(Cl)ccc2O)n[nH]1 | 0.85% |
| C=C1C(C(=O)OCC)=CN(CC)c2cc(O[C@H]3CCN(C(=O)OC(C)(C)C)C3)ccc21 | -2.32% |
| FC(F)(F)c1ccc2[nH]c(-c3cccc(-c4cccc(CNCC5CCCO5)c4)c3)nc2c1 (stereo not given) | 3.26% |

| SMILES | inhibition |
| --- | --- |
| COc1ccc(Cn2c(Nc3cccc(C(F)(F)F)c3)nc3cc(C(=O)NCCN4CCCC4)cnc32)cc1Cl | 15.6% |
| COc1ccc(-c2ccc(NC(=O)c3cccc(Cl)c3)cc2)cc1CNC(C)C | 1.96% |
| OC(CNCc1ccccc1OCc1ccccc1)c1cc(Br)cs1 (stereo not given) | 3.82% |
| O=c1cc(NCCCNCc2sc(Br)nc2Br)[nH]c2ccccc12 | 4.34% |
| Cc1ccc(C(=O)NCC2CCN(c3ccc(C(F)(F)F)cc3NC(=O)c3ccco3)CC2)cn1 | 3.12% |
| COc1ccccc1CCNc1nc(C)cc(N[C@@H](Cc2ccccc2)C(=O)NCc2cccc(F)c2)n1 | 5.51% |
| NS(=O)(=O)c1cccc(Nc2nc(N[C@@H]3CCNC3)nc3cc[nH]c(=O)c23)c1 | -3% |
| N#Cc1ccc(Cn2ccc3c4c(N)nc(N)nc4ccc32)cc1 | 77.7% |
| Fc1ccc2[nH]c(-c3cccc(-c4ccc(CNCCN5CCNCC5)cc4)c3)nc2c1 | -0.74% |
| COc1ccc(CN(C)C(=O)CCNS(=O)(=O)c2ccc3c(c2)OCCCO3)cc1F | 7.12% |
| O=S(=O)(c1cccc(Cl)c1F)N(CCC(O)(C(F)(F)F)C(F)(F)F)Cc1cccc(O)c1 | -0.05% |
| CCCn1c(O)nnc1SCC(=O)Nc1cc(Cl)ccc1Cl | -0.21% |
| CN(Cc1ccc(-c2ccc(C(F)(F)F)cc2)cc1)C(=O)Cn1c(CCc2cccc(F)c2F)cc(=O)c2ccc(OCC3CCCN3C)cc21 (stereo not given) | 4.42% |
| Cc1nc2ccccc2c(O)c1-c1ccc(Cl)cc1 | -1.04% |
| Cc1c(C)n(Cc2ccccc2)c2ncnc(OC3CCN(CC(=O)NCC4CC4)CC3)c12 | 0.21% |
| COc1ccc2nccc([C@@H](O)CN3CCC(NCc4ccc5c(c4)NC(=O)CS5)CC3)c2c1 | -0.16% |
| COc1ccccc1-c1ccc2nnc(SCC(=O)Nc3ccc4c(c3)OCCO4)n2n1 | 3.67% |
| O=C(N[C@@H](CC1CCCCC1)C(=O)NCc1cccc(C(F)(F)F)c1)c1ccc(O)c(-c2ccc(Cl)c(Cl)c2)c1 | 1.16% |
| CN(C)c1ccc(-c2csc(C(=O)NCC3CCN(Cc4cccc(C(F)(F)F)c4)C3)c2)cc1 (stereo not given) | 9.26% |
| O=C(N[C@@H](CC1CCCCC1)C(=O)NCCN1CCCCC1)c1ccc(O)c(-c2ccc(Cl)c(Cl)c2)c1 | 0.7% |
